Assay results from PubChem BioAssay (NCI).
Where “and” joins values, the source holds several entries; their conditions need not be identical. Identical values can stand only once. The panel holds about 83,000 compounds, 20% with a hit somewhere; the sample as a whole holds those more often.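 Testing used 96-well plates and a 48-hour single-concentration exposure. Example: -40 means 40% of the starting cells died.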

Tests used:
Test in all cases: NCI-60 one-dose screen, 48 h (100 = growth as untreated, 0 = no growth, -100 = all killed); active = growth percent below 10; inactive = the rest
SK-MEL-2 melanoma = tested on: SK-MEL-2 melanoma
EKVX NSCLC = conditions: 10 µM unless noted
SN12C renal = tested on: SN12C renal
UO-31 renal = tested on: UO-31 renal
TK-10 renal = tested on: TK-10 renal
ACHN renal = tested on: ACHN renal
CAKI-1 renal = tested on: CAKI-1 renal
A498 renal = tested on: A498 renal
CCRF-CEM leukemia = conditions: 10 µM unless noted
MOLT-4 leukemia = tested on: MOLT-4 leukemia

Measured: growth

CC(NC(=O)CCl)c1ccccc1 (stereo not given)
inactive: SK-MEL-2 melanoma; 10 µM unless noted 104% | EKVX NSCLC 99% | SN12C renal; 10 µM unless noted 110% | UO-31 renal; 10 µM unless noted 98.8% | TK-10 renal; 10 µM unless noted 98.8% | ACHN renal; 10 µM unless noted 106% | CAKI-1 renal; 10 µM unless noted 101% | A498 renal; 10 µM unless noted 83.9% | CCRF-CEM leukemia 105%

C(=N\OCCc1ccccc1)/c1ccccn1
inactive: SK-MEL-2 melanoma; 10 µM unless noted 124% and 104% | EKVX NSCLC 115% and 106% | SN12C renal; 10 µM unless noted 119% and 109% | UO-31 renal; 10 µM unless noted 109% and 98% | TK-10 renal; 10 µM unless noted 93.3% and 89.5% | ACHN renal; 10 µM unless noted 110% and 107% | CAKI-1 renal; 10 µM unless noted 105% and 100% | A498 renal; 10 µM unless noted 96.3% and 85.7% | CCRF-CEM leukemia 106% and 94.6% | MOLT-4 leukemia; 10 µM unless noted 101% and 93.1%

COC1C(OC(N)=O)C(O)C(Oc2ccc3c(O)c(NC(=O)c4ccc(O)c(CC=C(C)C)c4)c(=O)oc3c2C)OC1(C)C (stereo not given)
inactive: SK-MEL-2 melanoma; 10 µM unless noted 105% and 111% | EKVX NSCLC 109% | SN12C renal; 10 µM unless noted 106% and 97.3% | UO-31 renal; 10 µM unless noted 107% and 96.9% | TK-10 renal; 10 µM unless noted 115% and 108% | ACHN renal; 10 µM unless noted 23.8% and 101% | CAKI-1 renal; 10 µM unless noted 85.9% and 101% | A498 renal; 10 µM unless noted 106% and 70.8% | CCRF-CEM leukemia 90% and 59.2%

CS/C(=C\c1ccc(C(=O)c2ccc(C)cc2)n1C)S(C)=O (stereo not given)
inactive: SK-MEL-2 melanoma; 10 µM 98.8% | SK-MEL-2 melanoma; 100 µM 81.4% | EKVX NSCLC 63.8% [100 µM] | SN12C renal; 10 µM 82% | SN12C renal; 100 µM 80.9% | UO-31 renal; 10 µM 92.2% | UO-31 renal; 100 µM 57.8% | TK-10 renal; 10 µM 108% | TK-10 renal; 100 µM 87% | ACHN renal; 10 µM 87.4% | ACHN renal; 100 µM 83.2% | CAKI-1 renal; 10 µM 75.5% | CAKI-1 renal; 100 µM 63.2% | A498 renal; 10 µM 108% | A498 renal; 100 µM 109% | MOLT-4 leukemia; 10 µM 93.9% | MOLT-4 leukemia; 100 µM 66.8%

COc1ccc(-n2[nH]c3c(cnc4ccccc43)c2=O)cc1
inactive: SK-MEL-2 melanoma; 10 µM unless noted 79.5% and 111% | EKVX NSCLC 89% | SN12C renal; 10 µM unless noted 85% and 95% | UO-31 renal; 10 µM unless noted 70.7% | TK-10 renal; 10 µM unless noted 90% and 93.4% | ACHN renal; 10 µM unless noted 95.9% and 107% | CAKI-1 renal; 10 µM unless noted 68.3% and 95.9% | A498 renal; 10 µM unless noted 93.7% and 91.9% | CCRF-CEM leukemia 101% | MOLT-4 leukemia; 10 µM unless noted 108% and 99.9%

CS(=O)(=O)c1nsc(N)n1
inactive: SK-MEL-2 melanoma; 10 µM unless noted 96.3% | EKVX NSCLC 108% | SN12C renal; 10 µM unless noted 101% | UO-31 renal; 10 µM unless noted 91.4% | TK-10 renal; 10 µM unless noted 101% | ACHN renal; 10 µM unless noted 107% | CAKI-1 renal; 10 µM unless noted 103% | A498 renal; 10 µM unless noted 97.4% | CCRF-CEM leukemia 106% | MOLT-4 leukemia; 10 µM unless noted 103%

Cc1ccc(C(=O)c2ccc(C)cc2)cc1
inactive: SK-MEL-2 melanoma; 10 µM unless noted 98.5% and 98.1% | EKVX NSCLC 92.6% and 101% | SN12C renal; 10 µM unless noted 92.6% and 103% | UO-31 renal; 10 µM unless noted 76.9% and 98.3% | TK-10 renal; 10 µM unless noted 101% and 96.5% | ACHN renal; 10 µM unless noted 99.8% and 107% | CAKI-1 renal; 10 µM unless noted 93.4% | A498 renal; 10 µM unless noted 96.4% and 111% | CCRF-CEM leukemia 91.6% and 93.3% | MOLT-4 leukemia; 10 µM unless noted 82.5% and 97.8%

Nc1ccccc1SC1CC(=O)N(c2ccc(I)cc2)C1=O (stereo not given)
inactive: SK-MEL-2 melanoma; 10 µM unless noted 86.9% | EKVX NSCLC 90.6% | SN12C renal; 10 µM unless noted 91.8% | UO-31 renal; 10 µM unless noted 86.8% | TK-10 renal; 10 µM unless noted 106% | ACHN renal; 10 µM unless noted 86% | CAKI-1 renal; 10 µM unless noted 81.7% | A498 renal; 10 µM unless noted 108% | CCRF-CEM leukemia 89.7% | MOLT-4 leukemia; 10 µM unless noted 81.5%

CCOC(C)=N
inactive: SK-MEL-2 melanoma; 10 µM unless noted 110% | EKVX NSCLC 134% | SN12C renal; 10 µM unless noted 105% | UO-31 renal; 10 µM unless noted 107% | TK-10 renal; 10 µM unless noted 107% | ACHN renal; 10 µM unless noted 104% | CAKI-1 renal; 10 µM unless noted 108% | A498 renal; 10 µM unless noted 120% | CCRF-CEM leukemia 98.6% | MOLT-4 leukemia; 10 µM unless noted 94.6%

CC(=O)Oc1ccc(C(c2ccc(OC(C)=O)cc2)c2ccccn2)cc1
inactive: SK-MEL-2 melanoma; 10 µM unless noted 107% and 94.3% | EKVX NSCLC 82.5% and 87.8% | SN12C renal; 10 µM unless noted 29.3% and 30.9% | UO-31 renal; 10 µM unless noted 74.3% and 89.2% | TK-10 renal; 10 µM unless noted 77.1% and 86.1% | ACHN renal; 10 µM unless noted 82.5% and 81.1% | CAKI-1 renal; 10 µM unless noted 100% and 117% | A498 renal; 10 µM unless noted 91.1% | CCRF-CEM leukemia 98.8% and 90.9% | MOLT-4 leukemia; 10 µM unless noted 93.3% and 103%
